Screening results deposited in PubChem BioAssay by several laboratories.
DUSP3 inh = blocks human VHR1 dual specificity phosphatase; inhibition, % at 13.3 µM; AID 1654; 0.52% of 290,000 active; P51452; recombinant VHR phosphatase, pNPP absorbance; in the data active means inhibition above about 50%
Target sequence (P51452 whole entry, looked up): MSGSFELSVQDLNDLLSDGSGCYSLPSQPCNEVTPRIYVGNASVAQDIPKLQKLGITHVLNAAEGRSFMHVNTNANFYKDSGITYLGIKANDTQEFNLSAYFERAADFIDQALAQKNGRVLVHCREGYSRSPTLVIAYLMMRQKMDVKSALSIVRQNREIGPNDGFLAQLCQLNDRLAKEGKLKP
ugtP null kill = compounds lethal to S. aureus RN4220 ugtP deletion mutant; OD600 growth, 16 h; AID 1259309; 0.54% of 330,000 active; growth inhibition, % (no concentration beside the values); in the data active means growth inhibition above about 68%
RN4220 kill = kills Staphylococcus aureus RN4220; S. aureus RN4220 growth, OD600, 16 h; inhibition, % (no concentration beside the values); 0.33% of 330,000 active; in the data active means inhibition above about 85%
SSB-PriA inh = blocks PriA binding to SSB C-terminal tail. AID 1272365. 0.6% of 430,000 active. inhibition, % at 33 µM. AlphaScreen SSBct-PriA binding, biotinylated peptide; in the data active means inhibition mostly above about 37%, no sharp cut-off; inactive means mostly below about 20%
CCHFV vOTU inh = CCHFV vOTU protease inhibition. Pep-AMC fluorescence. inhibition, % at 11.5 µM. 0.55% of 370,000 active. AID 651958; in the data active means inhibition above about 30%
Hits are given with their value; 0 = inactive; - = not tested or not shown; + = active, no number; ! = a repeat was not active. Shown are actives, neighbours in structure and some others; about 1.5% of the full set was active somewhere.

SMILES	DUSP3 inh	ugtP null kill	RN4220 kill	SSB-PriA inh	CCHFV vOTU inh
COc1cc(C(c2c(C)[nH][nH]c2=O)c2c(C)[nH][nH]c2=O)cc(OC)c1OC	0	0	0	0	0
CS(=O)(=O)c1ccc(CC(=O)Nc2nnc(-c3cc(Cl)sc3Cl)o2)cc1	-	-	-	+!	-
Cc1ccc(N2C(=O)CC(N3CCNC3=C3CC/C(=C\c4ccccc4)C3=O)C2=O)cc1 (stereo not given)	-	-	-	0	-
Nc1c(N(Cc2ccco2)C(=O)COc2ccc(Cl)cc2)c(=O)[nH]c(=O)n1Cc1ccccc1	-	0	0	0	0
C=CC1=C(C(=O)O)N2C(=O)C(NC(=O)C(=NOCC(=O)O)c3csc(N)n3)C2SC1 (stereo not given)	-	98.5	93.0	-	-
CCOc1ccc(CN2CCNC(=O)C2CC(=O)NCc2ccccn2)cc1 (stereo not given)	54	0	0	0	0
O=C(NCCn1ncc2c(=O)n(Cc3ccccc3)cnc21)C1CC(=O)N(c2ccc(F)cc2)C1 (stereo not given)	-	-	-	0	-
CCN1C(=O)CC(n2c(C)nc3ccccc32)C1=O (stereo not given)	0	0	0	0	0
NS(=O)(=O)c1ccc(Nc2c([N+](=O)[O-])cncc2[N+](=O)[O-])cc1	0	90	96	0	0
NC(=O)c1ccsc1NC(=O)c1ccc(Cl)cc1Cl	-	-	-	0	-
CCCc1nnc(NC(=O)c2c(O)c3cccc4c3n(c2=O)CCC4)s1	0	96	88	-	-
Clc1ccc(OCCn2ncc3ccccc32)cc1	-	-	-	0	-
CC(=O)NCC(=O)NC1CCC(Oc2ncc(F)cn2)CC1 (stereo not given)	-	-	-	0	-
COc1ccc(/C=C/c2nc3ccccc3c(=O)n2-c2cccc(C(=O)O)c2)cc1	0	0	92.3	0	0
Clc1ccc(COC(Cn2ccnc2)c2ccc(Cl)cc2Cl)c(Cl)c1 (stereo not given)	0	100.0	100.0	0	0
CCCCC(=O)NC(=S)Nc1cccc(Cl)c1N1CCCCC1	0	0	0	0	0
COc1ccccc1NC(=O)Nc1cccc(-c2ccc(N3CCN(C)CC3)nn2)c1	-	-	-	0	-
Cc1ccc(NC(=O)C(OC(=O)c2ccc(C=O)cc2)c2ccccc2)cc1Cl (stereo not given)	0	89.6	0	0	-
O=C(c1ccc2nc[nH]c2c1)N1CCC(Oc2ncccn2)CC1	-	-	-	0	-
COc1ccc(-c2cc3nc(-c4ccccc4)cc(N4CCC(O)CC4)n3n2)cc1	0	89.6	0	0	0
COC(=O)c1ccccc1NS(=O)(=O)c1ccc2c(c1)oc(=O)n2C	52	0	0	0	0
Cc1cccc(C)c1NC(=O)C1CCCN1S(=O)(=O)c1ccccc1 (stereo not given)	0	0	0	0	0
COc1ccc(CCNC(=O)CSc2ccc(-c3ccccc3)nn2)cc1OC	0	0	0	0	0
O=C(Cc1ccccc1)Nc1ccc(NC(=S)NC(=O)c2ccccc2)cc1	0	84	0	0	0
Cc1csc(C(=O)NCCn2nc(C)cc2C)c1	-	-	-	0	-
SMILES	DUSP3 inh	ugtP null kill	RN4220 kill	SSB-PriA inh	CCHFV vOTU inh
O=C(NC1CCCCC1)C(c1ccc(Cl)cc1)N(C(=O)c1ccccn1)c1cccnc1 (stereo not given)	57	0	0	-	-
O=C(Nc1cc(Cl)ccc1-n1cncn1)c1ccc([N+](=O)[O-])s1	0	101	0	0	-
CC(=NNC(=S)N1CC2CCC(CC2)C1)c1nccs1	-	-	-	57	0
CC1CCCC1OCC(O)CN(CCO)CCO (stereo not given)	-	-	-	0	-
CC(O)(CNC(=O)c1ccccn1)Cc1ccco1 (stereo not given)	-	-	-	0	-
C=CCNC(=S)NN=C(C)c1ccccn1	-	0	0	0	-
O=C(COc1ccc(Br)cc1)Nc1ccc(NC(=O)c2ccccc2)cc1	0	0	0	0	0
CCOc1cc(C(=O)NCC2CCCO2)cc(OCC)c1OCC (stereo not given)	0	0	0	0	0
COC(=O)c1ccc(/C=N\N2CCN(c3ccccc3)CC2)cc1	51	-	-	-	0
O=C(C1CC1(c1ccccc1)c1ccccc1)N1CCOCC1 (stereo not given)	0	0	0	55	0
O=C(N/N=C/c1cccc([N+](=O)[O-])c1)c1cccc(Br)c1	0	-	-	-	0
Cc1cc(C)nc(NC(=O)c2c[nH]c3ccccc3c2=O)n1	-	-	-	0	-
Cc1ccc(C(=O)NC(=S)Nc2ccc(Oc3ccc(Cl)cc3)cc2)cc1	0	0	0	0	0
O=C(Nc1nnc(-c2ccc(F)cc2)o1)C1CCCCC1	-	-	-	0	-
CN(C)c1cncc(O[C@H]2CCN(C(=O)Cc3ccccc3F)C2)n1	-	-	-	0	-
O=C(O)/C(=C\c1cccc(F)c1)c1ccc(S(=O)(=O)N2CCCCC2)s1	0	0	0	0	0
C=CCOc1ccc(/C=C2\SC(=S)N(NS(=O)(=O)c3ccc(C)cc3)C2=O)cc1	-	88	0	0	0
O=C(NC1CCSC1=O)c1ccc(Cl)cc1 (stereo not given)	51.6	0	0	0	-
CCOc1cc(C(=O)Nc2ccc(C)c(N3CCCCC3=O)c2)cc(OCC)c1OCC	-	-	-	0	-
O=C(N[C@H]1CCN(c2ccccn2)C1)C1(c2ccccc2)CCOCC1	-	-	-	0	-
COc1ccc(-c2cc(C3CCN(c4cc(Cl)nc(N)n4)CC3)[nH]n2)cc1	0	95	0	0	0
CC(=O)c1ccc(N=Nc2ccc(C)cc2)cc1	0	0	0	0	0
Cc1ccc(CS(=O)Cc2ccc(C(=O)N3CCN(c4cccc(C)c4C)CC3)o2)cc1 (stereo not given)	-	-	-	-	0
CCCC(CN1CCCC1CN1C(N)=NCC1Cc1ccccc1)N1CC(C(C)CC)N(CCc2ccc(Cl)c(Cl)c2)C1=N (stereo not given)	-	100.4	100.6	-	-
Cc1ccc(C(=O)c2no[n+]([O-])c2C(=O)c2ccc(C)cc2)cc1	54	0	0	0	0
SMILES	DUSP3 inh	ugtP null kill	RN4220 kill	SSB-PriA inh	CCHFV vOTU inh
CCCS(=O)(=O)n1nc(-c2ccccc2)cc1N	54.5	0	0	0	0
Cn1c(=O)oc2cc(S(=O)(=O)NCc3ccccc3)ccc21	51	0	0	0	0
Nc1nc2ccc(C(=O)O)cc2s1	-	-	-	89!	-
CCc1nn(CCCC(=O)N2CCN(c3ccc(OC)cc3)CC2)c(=O)c2cc3occc3n12	57	0	0	0	0
c1ccc(Oc2nc(-c3ccccn3)nnc2-c2ccccc2)cc1	-	-	-	102.6	-
COc1ccc(Cc2nnc(NC(=O)C3CC(=O)N(c4ccccc4)C3)s2)cc1OC (stereo not given)	58.5	0	0	0	0
C=CCNc1nc(-c2ccccn2)nnc1-c1ccccc1	0	0	0	0	0
COc1cccc(Cn2nc(C(F)(F)F)n(C)c2=O)c1	-	-	-	0	-
O=C(Nc1nnc(-c2cccs2)o1)c1cccc(C(F)(F)F)c1	0	100	100	0	0
NC(=O)CNC(=O)c1ccc(OCc2ccc3ccccc3n2)cc1	-	-	-	0	-
O=C(CS(=O)(=O)c1ccc(F)cc1)NCCS(=O)(=O)c1ccccc1	0	0	0	58	0
NC1C2CN(c3nc4c(cc3F)c(=O)c(C(=O)O)cn4-c3ccc(F)cc3F)CC12 (stereo not given)	0	98	100	0	-
CN(C)c1ccc(N=Nc2ccccc2Br)cc1	0	0	0	57.0	0
N=C1/C(=C/c2cccs2)C(=O)N=C2SN=C(SCc3ccccc3)N12	0	83	0	0	0
